Compound activity as filed in PubChem BioAssay.
hERG WT inh = qHTS for Inhibitors of KCHN2 3.1: Wildtype qHTS. Voltage-gated inwardly rectifying potassium channel KCNH2 (Homo sapiens), Q12809. U2OS, BacMam KCNH2, thallium flux FluxOr; active compounds read low. activity change, % at 1.84 µM. 340,000 compounds, 0.37% hits. AID 720551, 2013;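 active = maximum activity change below -70%; inconclusive = maximum activity change between -70% and -50%; inactive = maximum activity change above -50%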; also: % is scaled to controls: 0 for no effect and ±100 for the full control effect
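U2OS cells were transduced with wild-type KCNH2 virus (2.03 x 10^8 / mL) for 4 h at room temperature, then cultured overnight at 37 C. Thallium flux was read with FluxOr dye. Rate constants were normalized to DMSO controls.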
GLS inhibitor = qHTS for Inhibitors of Glutaminase (GLS) | GLS enzymatic activity, qHTS titration | 410,000 compounds, 0.21% hits | Potency, µM (highest dose often 45.5 µM), for the others: top-dose activity change, negative = inhibition, usual class: inhibitors | Glutaminase kidney isoform, mitochondrial (Homo sapiens), O94925; also: potency is read from the fitted curve at half-maximal effect; % is scaled to controls: 0 for no effect and ±100 for the full control effect
Target sequence (O94925 whole entry, looked up, canonical isoform): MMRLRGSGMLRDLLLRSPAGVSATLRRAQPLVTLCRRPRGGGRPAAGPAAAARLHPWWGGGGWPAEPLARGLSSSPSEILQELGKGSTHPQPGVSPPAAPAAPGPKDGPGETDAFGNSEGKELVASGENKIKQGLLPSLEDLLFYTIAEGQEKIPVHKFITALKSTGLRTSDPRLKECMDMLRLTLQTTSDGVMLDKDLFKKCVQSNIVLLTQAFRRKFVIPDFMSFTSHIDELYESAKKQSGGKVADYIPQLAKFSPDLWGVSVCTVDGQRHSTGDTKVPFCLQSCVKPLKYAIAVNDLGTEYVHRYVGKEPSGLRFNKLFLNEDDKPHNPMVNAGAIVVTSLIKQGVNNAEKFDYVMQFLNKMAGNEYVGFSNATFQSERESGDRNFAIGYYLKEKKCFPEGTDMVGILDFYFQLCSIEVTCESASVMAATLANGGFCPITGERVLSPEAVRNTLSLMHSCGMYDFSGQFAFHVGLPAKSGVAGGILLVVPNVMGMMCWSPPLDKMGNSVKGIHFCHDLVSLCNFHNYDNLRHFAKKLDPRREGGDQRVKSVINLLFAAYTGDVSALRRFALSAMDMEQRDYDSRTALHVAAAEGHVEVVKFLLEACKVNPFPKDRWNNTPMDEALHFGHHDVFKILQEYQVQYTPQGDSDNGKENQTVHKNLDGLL
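hKGA; 45 mM KH2PO4 pH 8.2 + 0.02% Tween-20; cpd via pin tool; 1 mM Gln soln; GluOx/HRP/Amplex Red; RT 30 min; fluor. t0 & final.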
HEK293 tox = qHTS of GLP-1 Receptor Inverse Agonists: Cytotox Screen; Potency, µM (series often up to 38.3 µM), for the others: at the top dose activity change, negative = inhibition, hits mostly inhibitors; HEK293 cAMP-luciferase reporter cells, luminescence, 24 h; AID 624418, 2012; 410,000 compounds, 0.13% hits;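 also: loss of luciferase light is scored as toxicity; potency is read from the fitted curve at half-maximal effect; % is scaled to controls: 0 for no effect and ±100 for the full control effect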
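A 23 nL compound transfer followed 12 hours of cell culture at 37 deg C; exposure then lasted 24 hr. Luciferase assay detection reagent was dispensed and plates read for luminescence after a 12 min room-temperature wait.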
GLP1R inv ag = qHTS of GLP-1 Receptor Inverse Agonists (Inhibition Mode) | Potency, µM (doses to about 38.3 µM), for the others: at the highest dose activity change, negative = inhibition, hits mostly inhibitors | HEK293 GLP-1R CRE-luciferase, luminescence, 24 h; GLP-1R form is constitutively active | Glucagon-like peptide 1 receptor (Homo sapiens), P43220 | 410,000 compounds, 1.6% hits; also: potency is read from the fitted curve at half-maximal effect; % is scaled to controls: 0 for no effect and ±100 for the full control effect; nearly all actives have a fitted effect of over 55% in size
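HEK293 cells stably co-expressing a cAMP-responsive luciferase reporter and constitutively active GLP-1R were seeded, incubated 12 h, then exposed to compounds for 24 h at 37 C. Luminescence was read 12 min after detection reagent; inverse agonists lower signal.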
GLP-1R agonist = qHTS of GLP-1 Receptor Agonists; Glucagon-like peptide 1 receptor (Homo sapiens), P43220; HEK293 GLP-1R CRE-luciferase, luminescence, 4-6 h; cells express a hypersensitive GLP-1R form; Potency, µM (doses to about 45.6 µM), for the others: at the top dose activation, actives largely listed as activators; 380,000 compounds, 0.007% hits; AID 624172, 2012; also: potency is read from the fitted curve at half-maximal effect; % of control where 0% means no effect
KCNH2 3.1 block = qHTS for Inhibitors of KCHN2 3.1: Mutant qHTS. activity change, % (tested at about 1.8 µM). U2OS KCNH2 3.1, thallium flux FluxOr; active compounds read low. Potassium voltage-gated channel subfamily H member 2, brain isoform KCNH2 3.1 (human). 340,000 compounds, 0.95% hits;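 active = maximum activity change below -70%; inconclusive = maximum activity change from -70% to -50%; inactive = maximum activity change above -50%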;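 also: thallium influx rate constant from kinetic fluorescence after stimulation buffer; % is scaled to controls: 0 for no effect and ±100 for the full control effect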
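Normalized rate constant (relative to positive and negative DMSO controls) derived from a 2 min kinetic fluorescence read after stimulation; U2OS cells expressing the 3.1 isoform via virus at 1.77 x 10^8 /mL.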
* hit, by the source's call; i = inactive; ? = inconclusive; / = no result given; ! = a repeat was not active. In the library only some 2.8% were active in any assay of this set; here they are far more common. Unless noted, calls follow the shape of the dose curve; as a rule, active = well fitted curve in the direction sought with a large enough effect; inconclusive = small, poorly fitted or top-dose-only effect, or another doubt; inactive = no such curve, though single readings can be large; an effect the other way counts as inactive or inconclusive.

SMILES	hERG WT inh	GLS inhibitor	HEK293 tox	GLP1R inv ag	GLP-1R agonist	KCNH2 3.1 block
O=C(O)C1C2C=CC(C2)C1C(=O)NCc1ccc(Cl)c(Cl)c1 (configuration not stated)	-32	6%	-14%	11µM*	3%	9
CC1CCCN(CCCNC(=O)c2cc3c(s2)-c2ccccc2OC3)C1 (configuration not stated)	22	-7%	-10%	8.9µM*	16%	-34
O=C(O)CCC(=O)NNc1ncnc2ccccc12	i	15%	2%	2%	10%	6
O=C(NC1CCN(Cc2ccccc2)CC1)c1cccc(S(=O)(=O)Nc2ccc(F)cc2)c1	4	3%	11µM*	7.1µM*	0%	-38
Cc1cc(C)c2sc(N(Cc3cccnc3)C(=O)CCS(=O)(=O)c3ccccc3)nc2c1	/	2%	2%	10%	/	/
CCN(CC)S(=O)(=O)c1cccc(C(=O)N[C@H](C(=O)NCc2ccc(Cl)cc2)C(C)C)c1	4	-16%	5%	13µM*	-2%	9
Cn1nc(C(=O)NCc2ccccc2Cl)c2c1-c1ccccc1SC2	/	6%	0%	3%	/	/
Cc1ccc(NC(=O)CSc2nnc(-c3ccncc3)n2N)cc1C	-204*	-5%	7%	0%	-9%	-7
O=C1CCCc2ccccc2N1Cc1ccccc1Cl	-5	1%	13%	?	53%	0
CCNc1nc(NC(C)C)nc(SCCOC(=O)c2ccccc2)n1	-2	1%	1%	10µM*	?	7
O=C(CSc1ccc2c(c1)OCCO2)NCCc1ccc(Cl)cc1Cl	-5	1%	28%	11µM*	3%	-24
COc1ccc(C(=O)N2CCN(c3ccc(NC(=O)c4cccs4)cc3)CC2)cc1	12	30%	-5%	-2%	-3%	-92*
Cc1cccc(-n2ccnc2SCC(=O)Nc2ccc(F)cc2F)c1C	/	5%	-14%	?	13%	/
COc1cc(/C=C(\C#N)c2ccccn2)cc(OC)c1O	-6	20%	10%	2%	16%	21
COc1ccc(CNC(=O)CN2C(=O)COc3ccc(S(=O)(=O)Nc4ccccc4)cc32)cc1	/	6%	-22%	-23%	1%	/
CN(C)CCCN(C(=O)c1cc(-c2cccs2)nc2ccccc12)c1nc2c(F)cccc2s1	-9	2%	?	?	3%	-45
O=C1CCN(CCc2ccccc2)CCN1[C@H](CSc1ccccc1)Cc1ccccc1	-141*	-7%	-17%	?	1%	-103*
COc1ccc(C(NC(=O)C(C)C)c2c(O)ccc3ccccc23)cc1 (configuration not stated)	-10	2%	?	?	3%	-19
Cc1ccccc1Cn1c(=O)n(CCCCC(=O)NCc2ccc3c(c2)OCO3)c(=O)c2ccccc21	/	-7%	-2%	-14%	1%	/
O=C(NC(NC(=S)Nc1ccc(Cl)c(Cl)c1)C(Cl)(Cl)Cl)c1ccco1 (configuration not stated)	-4	-1%	?	3.5µM*	-37%	8
Cc1ccc(S(=O)(=O)/N=C2\C=C(Nc3cccc(C(=O)O)c3)C(=O)c3ccccc32)cc1	2	-3%	?	15%	-1%	7
COc1ccc(N/C(N)=N/c2nc(C)cc(C)n2)cc1	-4	0%	-1%	-1%	11%	-15
COc1ccc(CNC(=O)Nc2cn(CC(C)C)c(=O)c3ccccc23)cc1	/	-7%	-2%	-1%	5%	/
CN(Cc1ccccc1)c1ncnc2sccc12	-124*	8%	-15%	-20%	22%	-7
Cc1ccc(S(=O)(=O)N(C)Cc2ccc(C(=O)N/N=C/c3ccc(OC(F)F)cc3)cc2)cc1	?	-16%	9%	5%	-3%	-109*
SMILES	hERG WT inh	GLS inhibitor	HEK293 tox	GLP1R inv ag	GLP-1R agonist	KCNH2 3.1 block
O=C(COC(=O)c1cc(S(=O)(=O)Nc2ccccc2Cl)ccc1O)Nc1ccc(F)c(F)c1F	16	-6%	-2%	-18%	2%	2
CN(C)CCCn1c(=O)n(Cc2ccco2)c(=O)c2c3c(sc21)CCCCC3	17	-21%	-4%	4.5µM*	16%	-7
O=C(NCc1ccccc1)C(c1ccc(-c2ccccc2)cc1)N1CCN(C(=O)C2CCCO2)CC1 (configuration not stated)	/	/	-27%	?	/	/
O=C(CN1C2CCCC1CC(NC(=O)c1ccccc1)C2)Nc1ccccc1C(F)(F)F (configuration not stated)	9	10%	-7%	2µM*	13%	-6
COc1ccc(NC(=S)NC(NC(=O)c2ccc(Cl)cc2Cl)C(Cl)(Cl)Cl)c([N+](=O)[O-])c1 (configuration not stated)	-1	13%	?	10µM*	-1%	6
CCc1ccc(-c2nc(CN3CCC(C(=O)NCc4ccc(F)cc4)CC3)c(C)o2)cc1	?	/	-4%	0%	4%	-107*
Cc1cc(C)cc(NC(=O)CCNS(=O)(=O)c2cc(Br)cnc2N)c1	6	-1%	-12%	7.9µM*	2%	5
Cc1ccc(CNC(=O)c2ccc(-c3nc(CS(=O)(=O)c4ccc(C)cc4)c(C)o3)cc2)cc1	/	-1%	1%	3%	/	/
CC1CCN(C(=O)c2ccccc2NS(=O)(=O)c2ccccc2)CC1	-1	9%	-7%	-1%	2%	-2
COc1cccc(C(=O)NCC2(c3ccccc3)CCCC2)c1OC	-12	-3%	3%	7.1µM*	15%	26
Cc1ccccc1-c1ccc(Nc2ccc(N3CCOCC3)cc2)nn1	-33	35%	-17%	0%	-2%	-73*
CO/N=C/c1ccc(N2CCN(C(=O)c3ccc(C)cc3)CC2)c([N+](=O)[O-])c1	-10	2%	-9%	-17%	0%	-98*
Cc1nn2c(Nc3ccc(F)cc3)c3c(nc2c1-c1ccccc1)CCC3	27	-2%	-9%	-7%	0%	12
CCOc1ccc(CCNC(=O)c2cc3cccc4c3n2CCS4)cc1	/	-4%	0%	?	/	/
CC(C)CC(=O)NC(=S)Nc1ccc(N2CCN(C(=O)c3cccs3)CC2)cc1	-6	-6%	0%	10µM*	11%	-10
CC(C)C(=O)Nc1ccc(N2CCN(C(=O)c3cccs3)CC2)cc1	7	78%	-19%	-18%	-6%	-1
